Source: PubChem
Most compounds without a hit are left out; they make up all but 3.2% or so of the library.
Rtt109 HAT inh – inhibitors of C. albicans Rtt109/Vps75 HAT, primary screen, biochemical, ThioGlo CoA-SH fluorescence, plate reader; 0.16% of 330,000 active; purified Rtt109/Vps75, 4 h; Histone acetyltransferase RTT109 (Candida albicans (strain SC5314 / ATCC MYA-2876)), …; inhibition, % at 34.9 µM;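 active = inhibition of at least 50% in every replicate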
CDK5 inh – inhibitors of human CDK5/p35 kinase, primary screen, biochemical, single concentration; Recombinant CDK5/p35, ADP-Glo luminescence, 60 min; inhibition, % at 10 µM; 0.01% of 330,000 active;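 active = highest replicate inhibition of at least 50% and at least 75% of replicates reaching 50%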;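 also: plate controls were DMSO neutral control for no effect and GW8510 at 10 µM for full effect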
Target sequence (Q00535 whole entry, looked up): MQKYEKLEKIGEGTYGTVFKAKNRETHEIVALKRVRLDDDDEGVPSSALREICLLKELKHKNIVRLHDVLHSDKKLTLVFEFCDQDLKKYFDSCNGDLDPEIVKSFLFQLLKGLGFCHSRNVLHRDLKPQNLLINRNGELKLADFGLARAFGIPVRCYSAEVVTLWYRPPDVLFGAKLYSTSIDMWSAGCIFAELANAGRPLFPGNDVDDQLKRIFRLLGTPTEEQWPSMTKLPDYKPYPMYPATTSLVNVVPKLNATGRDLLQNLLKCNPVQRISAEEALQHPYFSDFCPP
Target sequence (Q15078 whole entry, looked up): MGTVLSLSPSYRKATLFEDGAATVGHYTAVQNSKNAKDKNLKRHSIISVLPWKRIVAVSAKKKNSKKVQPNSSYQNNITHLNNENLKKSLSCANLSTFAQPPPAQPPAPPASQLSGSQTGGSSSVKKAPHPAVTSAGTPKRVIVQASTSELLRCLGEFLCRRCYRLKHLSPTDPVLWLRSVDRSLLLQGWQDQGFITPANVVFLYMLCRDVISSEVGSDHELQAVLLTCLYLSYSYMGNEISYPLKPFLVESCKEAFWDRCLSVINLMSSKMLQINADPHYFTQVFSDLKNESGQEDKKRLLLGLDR
DYRK1A inh – rat Dyrk1A kinase inhibitors, primary screen, biochemical, single point, plate reader; ADP-Glo luminescence, NFATc1 peptide; inhibition, % at 12.5 µM; 0.43% of 310,000 active; AID 504441, 2011; in the data active = inhibition above about 50%;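 also: plate controls were vehicle with enzyme for no effect and no enzyme for full effect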
esBAF inh – Bmi1 luciferase reporter increase in mESCs, primary screen, esBAF inhibitor project, mouse ES cells, Bmi1 luciferase knock-in, single point; 24 h; 100% = twice the neutral-well signal; 2% of 350,000 active; reporter increase, % at 12.5 µM; AID 602393, 2012; in the data active = activation above about 40%;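 also: 0% = median of the plate's neutral control wells and 100% = double that signal; a rise in the Bmi1 reporter signal indicates esBAF inhibition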
dFosB activator – activators of delta FosB homodimer, primary screen, biochemical, fluorescence polarization, TAMRA-CDK5 oligo, single point | purified delta FosB; percent of positive-control signal above neutral wells | activation, % at 25 µM | 0.99% of 340,000 active | AID 493131, 2011;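 active = mean activation above about 17%, with every replicate also reaching it, limit read from the data, passing the limit was not always enough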
SMARCA2 act – SMARCA2 (BRM) function activators, primary screen, cell-based, luminescence, high throughput; MG213 cells, MMTV-luciferase reporter, dexamethasone, overnight; AID 652017, 2013; activation, % at 9.1 µM; 1% of 370,000 active; in the data active = activation above about 7.8%;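 also: 0% = vehicle wells and 100% = reference activator wells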
Starred values were filed as active, the others as inactive; ? = inconclusive; nt = no result given.

SMILES | Rtt109 HAT inh | CDK5 inh | DYRK1A inh | esBAF inh | dFosB activator | SMARCA2 act
O=C(CSc1nc(N2CCCCC2)nc(N2CCCCC2)n1)c1ccccc1 | 8 | 1 | 5 | -5 | -7 | -1
O=c1[nH]cnc2c1nnn2C1OC(CO)C(O)C1O (stereo unspecified) | nt | nt | nt | 71* | nt | 5
CCOC(=O)c1c(C)[nH]c(C=Nc2ccc(OC)cc2)c1O | 13 | 3 | 1 | ? | -8 | -1
CO[C@@H](CN(C)S(=O)(=O)c1ccc(Cl)cc1)[C@@H](C)CN(Cc1ccccc1Cl)[C@@H](C)CO | nt | nt | nt | -1 | nt | nt
CN1CCc2c(sc3nc(SCC(=O)NCc4ccco4)n(-c4ccccc4)c(=O)c23)C1 | 26 | 1 | 2 | 70* | -10 | 2
Cc1csc(NC(=O)COc2ccc3c(c2)CCC3)n1 | -3 | 4 | 2 | 64* | -9 | 2
Cc1ccc(O)c(Nc2nc(-c3ccccc3)nc3ccccc23)c1 | 8 | 0 | 15 | 0 | -4 | 0
Cc1ccc(S(=O)(=O)N[C@@H]2C=C[C@@H](CC(=O)N3CCN(c4ccccc4)CC3)O[C@H]2CO)cc1 | nt | nt | nt | 4 | nt | nt
Cn1c(COc2ccc(F)cc2)nc2ccccc21 | 1 | 0 | 4 | 65* | -15 | 4
Clc1ccc(-c2ccc(SCc3ccccn3)nn2)cc1 | -11 | 0 | 3 | 51* | -6 | 0
COc1ccc(C#CC2=CC(=O)CC(C)(C)C2)cc1 | nt | nt | nt | 45* | nt | 1
Cc1ccc(NC(=O)Nc2ccc3c(c2)nc(C)n3C)cc1 | nt | -2 | 4 | nt | 3 | 7
COc1ccc(/C=C2\CCC(C3CCCC3)C2=O)c(OC)c1OC (stereo unspecified) | 10 | 1 | 0 | 31 | 3 | -3
CC(C)OC(=O)CSc1nc2c(cc1C#N)CCCCC2 | 4 | 2 | -2 | 71* | -1 | 5
CNC(=O)C[C@H]1CC[C@H]2[C@H](COc3ccc(NC(=O)c4ccccc4Cl)cc3C(=O)N2C)O1 | nt | nt | nt | 2 | nt | nt
Cc1ccc(O)c(-c2cc(C(=O)Nc3ccc(S(=O)(=O)N4CC(C)OC(C)C4)cc3)[nH]n2)c1 (stereo unspecified) | -1 | -4 | -1 | 6 | 7 | -4
CC(C)CCn1cnc2c(NCc3ccccc3)ncnc21 | 7 | -1 | 5 | 46* | -6 | 0
Brc1ccc(-c2nnc(-c3cccnc3)o2)cc1 | -5 | 1 | 11 | nt | -8 | 1
CC=Cc1ccc2n(c1=O)C[C@H]1[C@H](CO)[C@@H](C(=O)N3CCCCC3)N(CC3CC3)[C@@H]21 (mixture of isomers) | nt | nt | nt | 0 | nt | nt
CCCCCC(=O)N/N=C/c1ccc(N(C)C)cc1 | 1 | 1 | -1 | 51* | 3 | 1
C/C(=N\NC(=O)COc1ccccc1[N+](=O)[O-])c1cccs1 | -2 | -1 | nt | 53* | -1 | 4
CC(C)(C)c1csc(NC(=O)c2ccncc2)n1 | -10 | -4 | 14 | nt | -5 | -6
CNC[C@H](Cc1ccccc1)NC[C@@H](Cc1cccc2ccccc12)NCCc1ccc(C)cc1 | 12 | 1 | 1 | -45 | 30* | 0
O=C(C[C@H]1C[C@H]2c3cc(NS(=O)(=O)c4ccc(F)cc4)ccc3O[C@H]2[C@@H](CO)O1)NCCN1CCCCC1 | nt | nt | nt | 2 | nt | nt
O=C(NCCCN1CCCC1)c1ccc2c(c1)N(Cc1ccccc1F)C(=O)c1ccccc1S2=O (stereo unspecified) | 13 | 2 | 2 | nt | 0 | -2
SMILES | Rtt109 HAT inh | CDK5 inh | DYRK1A inh | esBAF inh | dFosB activator | SMARCA2 act
COc1cccc(C2=CC(c3cccc(OC)c3OC)n3nnnc3N2)c1 (stereo unspecified) | 13 | 1 | -1 | 47* | -8 | 1
C[C@@H]1CN([C@H](C)CO)C(=O)c2cc(C#CC3CC3)cnc2O[C@H]1CN(C)C(=O)c1ccccc1 | nt | nt | nt | 3 | nt | nt
CN1CCN(C(=O)C[C@@H]2CC[C@H]3[C@@H](COC[C@H](O)CN3C(=O)Nc3ccc(Cl)cc3)O2)CC1 | nt | nt | nt | 11 | nt | nt
CCOc1ccc(S(=O)(=O)NCCC(=O)Nc2cccc(C(=O)OC)c2)cc1 | 54* | -3 | 0 | 15 | -6 | 1
CNC(=O)c1ccc(NC(=O)c2ccc3c(=O)n4c(nc3c2)CCC4)cc1 | -1 | 0 | nt | -3 | -9 | -1
CC(Cc1ccccc1)NC(=O)c1cc2ccccc2o1 (stereo unspecified) | 5 | 0 | 0 | 82* | -7 | 2
CSc1ccccc1NC(=O)c1cc2ncc(Br)cn2n1 | 6 | -4 | 4 | 55* | -6 | 5
CCc1[nH]nc(C(=O)NC2CCCc3c2cnn3-c2cc(C)cc(C)c2)c1C (stereo unspecified) | 0 | 1 | -6 | 66* | -14 | 3
COc1cccc(NC(=O)CN(C)CC(=O)Nc2ccc3c(c2)OCO3)c1 | -3 | -1 | 3 | 5 | -5 | 2
COc1cccc(NC(=O)N2C[C@@H](O)COC[C@H]3O[C@@H](CC(=O)NC4Cc5ccccc5C4)CC[C@@H]32)c1 | nt | nt | nt | -1 | nt | nt
Cc1noc(C)c1NC(=O)N(C)C[C@@H]1Oc2ccc(NC(=O)NC3CCCCC3)cc2C(=O)N([C@H](C)CO)C[C@H]1C | nt | nt | nt | 1 | nt | nt
NC(=O)c1cccc(-c2csc(C(O)c3ccccc3)n2)c1 (stereo unspecified) | nt | nt | nt | 12 | nt | -1
CNC[C@@H]1Oc2ccc(NS(=O)(=O)c3ccc(Cl)cc3)cc2CC(=O)N([C@@H](C)CO)C[C@H]1C | nt | nt | nt | 0 | nt | nt
CNC(=O)C[C@@H]1CC[C@H]2[C@@H](COc3ccc(NC(=O)C(C)C)cc3C(=O)N2C)O1 | nt | nt | nt | -2 | nt | nt
CCN(C(=O)C1=COCCO1)c1nc2c(C)cccc2s1 | -9 | 0 | 7 | 48* | -4 | 3
COc1cccc(NC(=O)Nc2ccc3c(c2)OCO3)c1 | -2 | 1 | 1 | 61* | -3 | 2
Cc1cc(OCc2cc(C(=O)NC(C)c3c(C)nn(C)c3C)no2)cc(C)c1Cl (stereo unspecified) | 9 | 1 | 0 | 83* | -20 | 0
Cn1c(COc2ccc(C(=O)O)cc2)nc2ccccc21 | 6 | 1 | 0 | 4 | 1 | -2
CC#CC(=O)N1CCC(C(=O)Nc2ccc(Oc3ccccc3)nc2)CC1 | -8 | -1 | -5 | 41* | -4 | 0
Cc1cc(OCc2cc(C(=O)NC3CCC3)no2)cc(C)c1Cl | 0 | 0 | -5 | 0 | 3 | nt
CCNc1oc(COc2cccc(C)c2)nc1C#N | 0 | 0 | -1 | 45* | -6 | -2
Cc1cccn2cc(CCNS(=O)(=O)c3cccs3)nc12 | 55* | 0 | -1 | -36 | -2 | -2
